The list is not random: actives were taken first. Their share in the collection is about 3.9%.
VHR inh abs = inhibitors of human VHR1 phosphatase (DUSP3). inhibition, % at 13.3 µM. 290,000 tested, 0.52% active. recombinant VHR phosphatase, pNPP absorbance. AID 1654; in the data active means inhibition above about 50%
Anthrax LF prot = blocks Bacillus anthracis lethal factor protease; P15917; multiplex microsphere protease cleavage assay, LF; inhibition, % at 10 µM; 360,000 tested, 0.12% active; AID 588501; further: plate controls were buffer without enzyme for full effect and enzyme alone for no effect
Target sequence (P15917 whole entry, looked up): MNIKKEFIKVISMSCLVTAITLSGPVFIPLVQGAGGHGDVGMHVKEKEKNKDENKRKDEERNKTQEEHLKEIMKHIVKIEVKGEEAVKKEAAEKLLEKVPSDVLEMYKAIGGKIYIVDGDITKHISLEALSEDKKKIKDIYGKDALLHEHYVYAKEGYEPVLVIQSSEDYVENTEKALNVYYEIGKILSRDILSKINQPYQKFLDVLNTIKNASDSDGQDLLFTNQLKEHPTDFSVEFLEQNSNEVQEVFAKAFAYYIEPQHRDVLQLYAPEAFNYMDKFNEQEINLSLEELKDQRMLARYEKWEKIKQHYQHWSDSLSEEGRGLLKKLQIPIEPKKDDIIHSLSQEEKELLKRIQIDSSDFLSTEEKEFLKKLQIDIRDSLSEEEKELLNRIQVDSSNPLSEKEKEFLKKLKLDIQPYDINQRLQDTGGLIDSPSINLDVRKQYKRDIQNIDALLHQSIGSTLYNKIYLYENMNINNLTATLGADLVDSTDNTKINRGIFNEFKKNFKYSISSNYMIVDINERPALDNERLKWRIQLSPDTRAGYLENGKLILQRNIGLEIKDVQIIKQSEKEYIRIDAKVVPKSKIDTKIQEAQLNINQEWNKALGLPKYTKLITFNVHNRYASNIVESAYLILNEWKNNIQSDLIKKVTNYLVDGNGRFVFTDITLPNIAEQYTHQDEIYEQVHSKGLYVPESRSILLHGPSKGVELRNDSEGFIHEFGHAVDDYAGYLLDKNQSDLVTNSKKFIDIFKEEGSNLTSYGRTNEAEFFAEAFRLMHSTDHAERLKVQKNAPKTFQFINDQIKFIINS
BoNT F protease = BoNT F light chain protease inhibition; Multiplex microsphere protease cleavage assay, flow cytometry; inhibition, % at 10 µM; 360,000 tested, 0.22% active; in the data active means inhibition above about 35%, passing the limit was not always enough; inconclusive means no clear call, values can overlap the other calls; further: plate controls were buffer without enzyme for full effect and enzyme alone for no effect
3CLpro inhibitor = SARS-CoV 3CLpro protease inhibition; recombinant SARS-CoV 3CLpro, quenched FRET peptide cleavage; inhibition, % at 6 µM; 290,000 tested, 0.14% active; in the data active means inhibition above about 12%
Autofluor counter = flagged as autofluorescent in microsphere protease counterscreen | 360,000 tested, 3.1% active | compound autofluorescence counterscreen, microsphere flow cytometry; stronger effect = higher value | fluorescence intensity (concentration not given with the values); in the data active means fluorescence intensity above about 16000; inconclusive means no clear call, values can overlap the other calls
BoNT A protease = inhibitors of Botulinum neurotoxin A light chain protease; 360,000 tested, 0.17% active; inhibition, % at 10 µM; multiplex microsphere protease substrate cleavage, flow cytometry; further: plate controls were buffer without enzyme for full effect and enzyme alone for no effect
The depositor's hits bear a star; ? = inconclusive; · = no result shown. Unless noted, no stated cut-off is given here; in the data, active means inhibition above about 30%; inconclusive means no clear call, values can overlap the other calls; inactive means below that.

SMILES | VHR inh abs | Anthrax LF prot | BoNT F protease | 3CLpro inhibitor | Autofluor counter | BoNT A protease
O=C(O)COc1ccccc1/C=N/NC(=O)CN1CCN(S(=O)(=O)c2ccc(Br)cc2)CC1 | 16 | 0 | 4 | 4 | 4395 | 0
C/C(=N\NC(=O)Cc1ccc(Cl)cc1)c1ccc(F)cc1 | -29 | 0 | 35* | 2 | 4072 | 1
CN(C)S(=O)(=O)c1ccc(NC(=O)CCCNC(=O)c2ccc(Cl)cc2)cc1 | 40 | 8 | 6 | 9 | 4517 | -2
C=CCc1cccc2ccc(=O)oc12 | -18 | 19 | 37* | 3 | 6128 | 4
CN(CCO)C(=O)CCC(=O)Nc1ccc(S(N)(=O)=O)cc1 | -4 | -6 | -5 | -2 | 17212* | -3
CCOc1c(C(=O)CC)cc2c(C)cc(=O)oc2c1C | 13 | -4 | -1 | -3 | 16306* | 0
Cc1ccc(NC(=O)CSc2nc3ccccc3c(=O)n2CCCC(=O)N2CCCC2)cc1 | 32 | -3 | -3 | 3 | 22956* | -1
COc1ccccc1-c1cc(C(=O)NCCN2CCOCC2)no1 | 18 | -1 | 3 | -7 | 11229 | 0
CSCC[C@H](NC(=O)C1CCCC1)c1nc2ccccc2[nH]1 | 26 | -2 | -2 | 2 | 3400 | 0
COC(=O)CN(C#N)c1nc(OC)nc(N(C)C)n1 | 22 | -1 | -1 | 0 | 17155* | -2
NNC(=O)[C@H](Cc1ccccc1)NC(=O)NCCc1ccccc1 | · | 2 | -6 | -1 | 3997 | 0
CC1=C(C(=O)N2CCOCC2)C(c2ccsc2)C2=C(CCCC2=O)N1 (stereo not given) | 0 | -2 | 3 | -6 | 22793* | 2
CC(C)Oc1ccc(C(=O)NCc2cccs2)cc1 | 0 | 0 | -2 | 0 | 23288* | ?
O=C(Oc1ccccc1C(=O)N1CCOCC1)c1ccc(Br)cc1 | 19 | 1 | 0 | -9 | 20205* | ?
O=C1CCCN1CN(C(=O)c1ccccc1)c1ccc(F)cc1 | 2 | · | · | 2 | · | ·
O=C(CN(C(=O)c1csnn1)c1cccc(C(F)(F)F)c1)NCCc1ccccc1 | 21 | -3 | -2 | 4 | 6098 | 0
Cc1nn(C)cc1/C=N/O | -10 | -9 | 12 | 1 | 16844* | 9
CCC(C)c1ccc(NC(=O)NCCN2CCCCC2)cc1 (stereo not given) | -10 | 0 | ? | 0 | 4150 | 2
CN(CC(=O)Nc1cccc(F)c1)C(=O)c1ccc(S(=O)(=O)N2CCCC2)cc1 | · | -5 | 4 | · | 8331 | 2
COc1ccc(C2C3=C(CC(C)(C)CC3=O)Oc3ncn(Cc4ccccc4)c(=N)c32)cc1 (stereo not given) | 55* | 3 | 30 | 0 | 12368 | ?
COc1ccc(N(CC(=O)Nc2ccccc2C(=O)NCCc2ccccc2)S(C)(=O)=O)cc1OC | 13 | 0 | 2 | -2 | 21907* | 1
COc1ccccc1OC(=O)Cc1cccc2ccccc12 | -9 | 11 | 10 | -2 | 3967 | 2
COc1cc(C=O)ccc1OCc1c(C)noc1C | 24 | -4 | -4 | -7 | 21666* | -3
COc1cc(C2c3cc4c(cc3CC3COC(=O)N32)OCO4)cc(OC)c1OC (stereo not given) | · | -6 | -4 | · | 3239 | 0
COc1ccc(-n2c(COc3ccc(C)cc3)nnc2SCc2ccc(C#N)cc2)cc1 | 10 | -2 | -1 | 0 | 19083* | 1
SMILES | VHR inh abs | Anthrax LF prot | BoNT F protease | 3CLpro inhibitor | Autofluor counter | BoNT A protease
CCOC(=O)N1CCN(C(=O)c2ccc(C)c(S(=O)(=O)Nc3cccc(C)c3C)c2)CC1 | 18 | 2 | -16 | 1 | 9944 | ?
Cc1cc(N2CCOCC2)nc2ccc(NC(=O)CCC(=O)N3CCC(C)CC3)cc12 | 26 | -2 | 0 | -1 | 19171* | 2
COc1ccc(-c2ccnc3nc(Sc4ncc(C(F)(F)F)cc4Cl)nn23)cc1 | 28 | 0 | -5 | -4 | 20277* | -2
CCCCCCCCCCS(=O)(=O)N/N=C/c1ccc([N+](=O)[O-])cc1 | 13 | -11 | 9 | -2 | 21737* | ?
COc1ccc(NC(=O)c2cc(-c3ccc(F)cc3OC)n[nH]2)c(C)c1 | · | 2 | 2 | · | 3595 | 0
Cc1ccc(S(=O)(=O)N2CCCC(C(=O)NCCC3=CCCCC3)C2)cc1 (stereo not given) | 37 | -1 | -2 | 1 | 21132* | -1
COc1ccccc1OCCCC(=O)Nc1nnc(C2CCCO2)s1 (stereo not given) | 5 | -2 | -1 | 2 | 6432 | 0
Cc1nc(NC(=O)c2oc3ccccc3c2C)sc1C(=O)N(C)C | 9 | -6 | -3 | 3 | 24342* | -2
COC(=O)Nc1sc2c(c1C(=O)NCc1ccco1)CCC2 | -26 | -2 | 1 | 1 | 20826* | ?
CCN(Cc1ccccc1)N=Nc1ccccc1 | · | -1 | -3 | · | 3544 | 0
Cc1ccc(N2CCN(CC(=O)Nc3c(C(=O)C4CC4)oc4ccccc34)CC2)cc1 | 21 | · | · | 0 | · | ·
O=C(O)C1C2CCCCC2=C2CCCCC2C1C(=O)O (stereo not given) | 29 | 0 | 3 | -3 | 18813* | ?
Cc1ccc(NC(=O)c2ccc(-n3cncn3)c([N+](=O)[O-])c2)cc1 | 22 | -4 | -6 | 3 | 6342 | 0
COc1ccc(-c2nnn(CC(=O)N(CC(=O)NC3CCCC3)Cc3cccs3)n2)cc1OC | 15 | -2 | -5 | 0 | 24334* | -2
COc1ccc(S(=O)(=O)Nc2cccnc2)cc1 | -7 | -1 | 1 | 2 | 3611 | 0
CCc1nc(Nc2ccc(F)cc2)c2oc3ccccc3c2n1 | -7 | -2 | 2 | 2 | 3810 | -3
COc1ccccc1CN1CCNC(=O)C1CC(=O)NCCCn1cccn1 (stereo not given) | 8 | 0 | -1 | -1 | 2030 | 0
CCOCC(O)CS(=O)Cc1ccccc1 (stereo not given) | 7 | -4 | -8 | -7 | 24995* | -6
COc1ccc(CNC(=O)COC(=O)c2cccn2C)cc1 | · | 5 | 4 | · | 2916 | 1
COCCNC(=O)c1oc2ccc3c(c2c1C)C(O)CC(C)(C)O3 (stereo not given) | 57* | -6 | -9 | -1 | 3583 | 2
COc1ccc(N2C(=O)CCC(C(=O)c3ccccc3)=C2C)cc1 | 21 | -2 | 8 | 2 | 19774* | ?
CCCOc1ccc(C2C(=O)N(C3CCCCC3)CC(=O)N2CCCOCC)cc1OC (stereo not given) | 1 | -4 | -1 | -2 | 22919* | 1
CCOC(=O)N1CCN(c2nc(-c3ccco3)cc(C(F)(F)F)n2)CC1 | 35 | -7 | 2 | -2 | 8698 | 2
Cc1nc(N2CCN(c3ccccn3)CC2)c2c(C)c(C(=O)N3CCN(c4cccc(Cl)c4)CC3)sc2n1 | 31 | -3 | -8 | 10 | 7836 | -5
